Measurements published in the supplement of paper PMC10849652.
Of roughly 7,900 targets only a part is listed; those with a hit were picked by preference. About 0.6% of all pairs of compound and target were hits.

How the values were obtained:
Experiment in all cases: log2 fold change, soluble protein after heating vs DMSO (PISA); higher = thermal stabilisation; K562 cells, 10 uM, 30 min; active = over 0.2 and 3.5 SD of the protein, either way, in both replicates (recomputed)
[1] = compound: NC(=O)Nc1cc(-c2cccc(F)c2)sc1C(=O)N[C@H]1CCCNC1
How it was run: (§1)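 K562 cells at 2×10^6 cells/mL were treated for 30 min with 10 μM compound, and aliquots were heated for 3 min over 48°C-58°C before pooling. Extraction used PBS with 0.5% NP-40 at 4°C, and soluble protein was the supernatant after 21,000xg for 90 min, measured by TMTpro 16plex LC-MS/MS with channel sums equalised. Thermal stability values, relative to control samples and from duplicates, are log2 fold changes.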

[2] = compound: NC(=O)c1cnc(N[C@@H]2CCCC[C@@H]2N)nc1Nc1cccc(-n2nccn2)c1
How it was run: as §1

[3] = compound: NC1(c2ccc(-c3nc4ccn5c(=O)[nH]nc5c4cc3-c3ccccc3)cc2)CCC1
How it was run: as §1

[4] = compound: NCC(=O)Nc1ccc(-n2nc(C(F)(F)F)cc2-c2ccc3c(ccc4ccccc43)c2)cc1
How it was run: as §1

[5] = compound: Nc1ccccc1NC(=O)c1ccc(CNC(=O)OCc2cccnc2)cc1 [entinostat]
How it was run: as §1

[6] = compound: O=C(CCCCCCC(=O)Nc1ccccc1)NO [vorinostat]
How it was run: as §1

[7] = compound: O=C(CCCCCCNC(=O)c1cnc(N(c2ccccc2)c2ccccc2Cl)nc1)NO [citarinostat]
How it was run: as §1

[8] = compound: O=C(O)c1ccc2c(c1)nc(Nc1cccc(Cl)c1)c1ccncc12 [silmitasertib]
How it was run: as §1

[9] = compound: O=C1NC(=O)C(c2cnc3ccccn23)=C1c1cn2c3c(cc(F)cc13)CN(C(=O)N1CCCCC1)CC2
How it was run: as §1

[10] = compound: c1cc(OCCN2CCCCC2)cc(-c2n[nH]c3ccc(-c4nnc[nH]4)cc23)c1
How it was run: as §1

[11] = compound: c1cn2cc(-c3ccc4cn[nH]c4c3)nc(Nc3ccc(N4CCOCC4)cc3)c2n1 [entospletinib]
How it was run: as §1

Measured: log2 fold change

PEX11B (UniProt O96011)
inactive: [1] 0.095 | [2] 0.052 | [3] -0.03 | [4] 0.073 | [5] 0.047 | [6] 0.049 | [7] 0.114 | [8] -0.031 | [9] 0.035 | [10] 0.024 | [11] -0.082

PEX7 (UniProt O00628)
inactive: [1] -0.017 | [2] -0.031 | [3] -0.022 | [4] -0.03 | [5] -0.077 | [6] 0.013 | [7] 0.074 | [8] -0.017 | [9] -0.051 | [10] 0.042 | [11] -0.01

PARN (UniProt O95453)
inactive: [1] 0.012 | [2] -0.042 | [3] -0.1 | [4] -0.087 | [5] 0.015 | [6] 0.03 | [7] 0.056 | [8] 0.028 | [9] -0.069 | [10] -0.082 | [11] -0.06

PRKCG (UniProt P05129)
inactive: [1] -0.064 | [2] -0.043 | [3] -0.086 | [4] 0.068 | [5] 0.117 | [6] 0.109 | [7] 0.193 | [8] 0.062 | [9] -0.229 | [10] 0.082 | [11] 0.044

PIK3C3 (UniProt Q8NEB9)
Sequence of UniProt Q8NEB9 (Q8NEB9 whole entry, looked up): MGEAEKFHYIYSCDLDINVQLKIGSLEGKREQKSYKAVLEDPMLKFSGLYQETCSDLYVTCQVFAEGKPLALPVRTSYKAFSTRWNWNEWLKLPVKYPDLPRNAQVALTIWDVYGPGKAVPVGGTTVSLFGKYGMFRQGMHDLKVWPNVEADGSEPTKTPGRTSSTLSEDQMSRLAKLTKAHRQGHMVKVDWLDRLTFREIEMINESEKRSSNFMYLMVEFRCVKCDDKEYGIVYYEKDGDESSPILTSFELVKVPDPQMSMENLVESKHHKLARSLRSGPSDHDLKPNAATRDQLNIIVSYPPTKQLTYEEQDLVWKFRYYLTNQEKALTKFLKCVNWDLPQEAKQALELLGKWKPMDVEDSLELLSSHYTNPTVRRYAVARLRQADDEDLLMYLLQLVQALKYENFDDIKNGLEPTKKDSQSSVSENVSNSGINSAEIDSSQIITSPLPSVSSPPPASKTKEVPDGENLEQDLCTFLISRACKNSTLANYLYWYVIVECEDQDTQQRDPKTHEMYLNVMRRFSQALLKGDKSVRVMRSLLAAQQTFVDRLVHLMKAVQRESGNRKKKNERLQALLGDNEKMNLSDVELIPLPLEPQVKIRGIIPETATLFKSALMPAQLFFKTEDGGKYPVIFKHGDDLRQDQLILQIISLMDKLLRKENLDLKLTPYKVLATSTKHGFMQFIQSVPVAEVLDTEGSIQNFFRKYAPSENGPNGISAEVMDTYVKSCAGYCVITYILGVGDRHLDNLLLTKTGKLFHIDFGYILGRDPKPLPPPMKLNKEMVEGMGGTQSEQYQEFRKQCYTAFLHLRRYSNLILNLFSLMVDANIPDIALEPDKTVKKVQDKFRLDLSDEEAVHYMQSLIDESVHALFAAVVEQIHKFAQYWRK
inactive: [1] 0.068 | [2] 0.117 | [3] -0.018 | [4] -0.015 | [5] -0.03 | [6] -0.038 | [7] -0.038 | [8] 0.051 | [9] 0.078 | [10] -0.041 | [11] 0.039

PPIL2 (UniProt Q13356)
inactive: [1] -0.069 | [2] -0.058 | [3] -0.077 | [4] -0.1 | [5] 0.059 | [6] 0.063 | [7] 0.065 | [8] 0.083 | [9] -0.07 | [10] -0.014 | [11] -0.027

QKI (UniProt Q96PU8)
inactive: [1] -0.057 | [2] -0.137 | [3] -0.086 | [4] -0.084 | [5] 0.006 | [6] 0.06 | [7] 0.026 | [8] -0.012 | [9] -0.071 | [10] 0.064 | [11] 0.065

PTTG1IP (UniProt P53801)
Sequence of UniProt P53801 (P53801 whole entry, looked up): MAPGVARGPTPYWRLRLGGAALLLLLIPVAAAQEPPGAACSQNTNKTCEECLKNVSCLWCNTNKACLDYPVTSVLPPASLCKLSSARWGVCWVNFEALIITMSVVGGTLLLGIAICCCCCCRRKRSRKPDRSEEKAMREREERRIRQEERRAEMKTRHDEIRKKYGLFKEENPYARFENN
inactive: [1] -0.033 | [2] 0.026 | [3] -0.222 | [4] 0.065 | [5] 0.12 | [6] -0.077 | [7] -0.017 | [8] 0.083 | [9] 0.017 | [10] 0.07 | [11] -0.044

PRKAR2A (UniProt P13861)
active: [1] -0.502
inactive: [2] -0.071 | [3] -0.002 | [4] -0.039 | [5] 0.025 | [6] -0.012 | [7] 0.002 | [8] 0.051 | [9] 0.002 | [10] -0.028 | [11] 0.088

PRPF4B (UniProt Q13523)
Sequence of UniProt Q13523 (Q13523 whole entry, looked up): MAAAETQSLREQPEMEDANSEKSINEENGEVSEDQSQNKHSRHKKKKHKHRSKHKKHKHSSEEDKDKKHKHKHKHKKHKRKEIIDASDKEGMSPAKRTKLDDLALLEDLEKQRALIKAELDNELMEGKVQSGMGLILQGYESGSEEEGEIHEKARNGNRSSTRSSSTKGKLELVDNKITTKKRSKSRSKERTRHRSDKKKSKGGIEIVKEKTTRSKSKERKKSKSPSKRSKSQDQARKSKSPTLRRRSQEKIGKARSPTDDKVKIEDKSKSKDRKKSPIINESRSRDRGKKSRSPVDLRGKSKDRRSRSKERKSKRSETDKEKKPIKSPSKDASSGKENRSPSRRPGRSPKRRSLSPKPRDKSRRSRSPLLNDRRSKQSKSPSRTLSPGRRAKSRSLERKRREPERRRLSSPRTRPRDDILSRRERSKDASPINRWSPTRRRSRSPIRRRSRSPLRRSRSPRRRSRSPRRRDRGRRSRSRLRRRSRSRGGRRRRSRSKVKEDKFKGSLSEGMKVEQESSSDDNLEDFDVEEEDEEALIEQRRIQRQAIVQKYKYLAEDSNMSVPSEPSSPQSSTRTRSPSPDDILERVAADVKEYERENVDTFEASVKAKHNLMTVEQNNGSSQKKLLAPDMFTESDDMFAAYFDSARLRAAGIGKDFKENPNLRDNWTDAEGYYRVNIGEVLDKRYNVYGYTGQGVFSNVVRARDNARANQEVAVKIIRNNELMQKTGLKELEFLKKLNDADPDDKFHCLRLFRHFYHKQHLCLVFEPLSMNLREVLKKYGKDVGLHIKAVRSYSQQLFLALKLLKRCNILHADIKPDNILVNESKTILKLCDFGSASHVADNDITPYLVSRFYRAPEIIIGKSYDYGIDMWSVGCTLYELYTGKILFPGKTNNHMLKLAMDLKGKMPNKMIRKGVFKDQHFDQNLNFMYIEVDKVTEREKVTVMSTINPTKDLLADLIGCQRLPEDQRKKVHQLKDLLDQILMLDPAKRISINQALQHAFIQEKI
inactive: [1] -0.057 | [2] -0.075 | [3] -0.022 | [4] -0.065 | [5] -0.008 | [6] 0.025 | [7] 0.033 | [8] 0.01 | [9] 0.055 | [11] 0.09
active: [10] -0.328

PIP4P2 (UniProt Q8N4L2)
active: [3] -0.373
inactive: [1] 0.02 | [2] -0.152 | [4] -0.024 | [5] 0.007 | [6] 0.042 | [7] -0.02 | [8] 0.074 | [9] 0.082 | [10] 0.051 | [11] 0.115

POLR2I (UniProt P36954)
inactive: [1] -0.025 | [2] 0.115 | [3] 0.102 | [4] 0.067 | [5] 0.114 | [6] -0.243 | [7] -0.09 | [8] 0.028 | [9] -0.091 | [10] -0.005 | [11] 0.306

PRKACB isoform 2 (UniProt P22694)
inactive: [1] 0.078 | [2] -0.11 | [3] -0.173 | [4] -0.02 | [5] 0.001 | [6] 0.04 | [7] 0.015 | [8] -0.002 | [9] -0.119 | [10] -0.065 | [11] -0.019

PTPN23 (UniProt Q9H3S7)
inactive: [1] -0.039 | [2] 0.011 | [3] -0.081 | [4] -0.063 | [5] 0.06 | [6] 0.05 | [7] 0.05 | [8] 0.037 | [9] -0.065 | [10] -0.024 | [11] -0.031

PHF5A (UniProt Q7RTV0)
Sequence of UniProt Q7RTV0 (Q7RTV0 whole entry, looked up): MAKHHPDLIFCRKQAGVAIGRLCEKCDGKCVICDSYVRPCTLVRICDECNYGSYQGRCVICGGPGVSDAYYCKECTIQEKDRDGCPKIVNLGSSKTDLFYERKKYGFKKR
inactive: [1] -0.004 | [2] 0.009 | [3] 0.101 | [4] 0.051 | [5] -0.017 | [6] -0.08 | [7] 0.014 | [8] 0.082 | [9] -0.024 | [10] -0.003 | [11] -0.101

PRIM1 (UniProt P49642)
inactive: [1] -0.008 | [2] -0.016 | [3] -0.093 | [4] -0.056 | [5] 0.041 | [6] 0.065 | [7] 0.063 | [8] 0.089 | [9] 0.023 | [10] -0.037 | [11] 0.062

PJA2 (UniProt O43164)
Sequence of UniProt O43164 (O43164 whole entry, looked up): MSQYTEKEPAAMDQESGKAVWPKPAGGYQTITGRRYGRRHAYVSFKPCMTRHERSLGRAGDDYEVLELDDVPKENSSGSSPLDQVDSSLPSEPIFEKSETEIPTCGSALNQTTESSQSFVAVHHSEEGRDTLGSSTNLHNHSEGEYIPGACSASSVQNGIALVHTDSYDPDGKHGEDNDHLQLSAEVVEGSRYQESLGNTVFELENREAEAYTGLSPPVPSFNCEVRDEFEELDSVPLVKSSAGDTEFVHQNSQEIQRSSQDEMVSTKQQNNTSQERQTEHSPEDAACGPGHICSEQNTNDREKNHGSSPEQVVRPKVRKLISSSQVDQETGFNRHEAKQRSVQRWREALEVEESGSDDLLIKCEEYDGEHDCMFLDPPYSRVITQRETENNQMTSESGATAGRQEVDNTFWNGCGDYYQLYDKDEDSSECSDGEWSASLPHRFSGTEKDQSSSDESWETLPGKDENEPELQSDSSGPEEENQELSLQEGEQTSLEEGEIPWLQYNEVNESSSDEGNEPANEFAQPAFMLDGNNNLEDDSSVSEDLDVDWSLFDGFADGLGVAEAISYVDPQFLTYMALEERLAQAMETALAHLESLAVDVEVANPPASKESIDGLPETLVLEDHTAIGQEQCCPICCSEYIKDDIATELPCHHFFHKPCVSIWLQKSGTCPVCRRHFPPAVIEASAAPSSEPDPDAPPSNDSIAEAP
inactive: [1] -0.006 | [2] -0.047 | [3] -0.049 | [4] 0.029 | [5] 0.004 | [6] -0.001 | [7] -0.005 | [8] 0.026 | [9] -0.059 | [10] -0.075 | [11] -0.009

PTPA (UniProt Q15257)
inactive: [1] -0.022 | [2] 0.001 | [3] -0.021 | [4] 0.028 | [5] 0 | [6] 0.004 | [7] 0.028 | [8] -0.027 | [9] -0.021 | [10] -0.015 | [11] -0.004

PLCG1 isoform 2 (UniProt P19174)
inactive: [1] 0.01 | [2] -0.193 | [3] -0.197 | [4] -0.109 | [5] 0.04 | [6] -0.003 | [7] 0.059 | [8] 0.01 | [9] 0 | [10] -0.066 | [11] 0.021

PRKCB isoform 2 (UniProt P05771)
inactive: [1] -0.052 | [2] -0.037 | [3] -0.118 | [4] -0.058 | [5] 0.045 | [6] 0.02 | [7] 0.041 | [8] 0.032 | [9] -0.051 | [10] 0.02 | [11] -0.012

PPP2R5C isoform 5 (UniProt Q13362)
inactive: [1] 0.003 | [2] 0.011 | [3] -0.134 | [4] -0.027 | [5] 0.018 | [6] -0.044 | [7] 0.169 | [8] -0.005 | [9] -0.053 | [10] -0.01 | [11] -0.012

PFDN1 (UniProt O60925)
Sequence of UniProt O60925 (O60925 whole entry, looked up): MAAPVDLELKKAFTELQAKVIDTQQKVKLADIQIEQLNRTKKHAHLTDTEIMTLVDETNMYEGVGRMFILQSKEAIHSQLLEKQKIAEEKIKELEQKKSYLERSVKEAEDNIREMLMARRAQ
inactive: [1] 0.013 | [2] 0.003 | [3] 0.002 | [4] -0.047 | [5] 0.044 | [6] -0.056 | [7] 0.09 | [8] -0.029 | [9] -0.05 | [10] -0.001 | [11] -0.089

PDPK1 (UniProt O15530)
active: [1] 0.238 | [3] -0.314
inactive: [2] -0.111 | [4] -0.061 | [5] 0.034 | [6] 0.108 | [7] 0.038 | [8] -0.04 | [9] 0.004 | [10] -0.019 | [11] -0.037

PRKAB2 (UniProt O43741)
Sequence of UniProt O43741 (O43741 whole entry, looked up): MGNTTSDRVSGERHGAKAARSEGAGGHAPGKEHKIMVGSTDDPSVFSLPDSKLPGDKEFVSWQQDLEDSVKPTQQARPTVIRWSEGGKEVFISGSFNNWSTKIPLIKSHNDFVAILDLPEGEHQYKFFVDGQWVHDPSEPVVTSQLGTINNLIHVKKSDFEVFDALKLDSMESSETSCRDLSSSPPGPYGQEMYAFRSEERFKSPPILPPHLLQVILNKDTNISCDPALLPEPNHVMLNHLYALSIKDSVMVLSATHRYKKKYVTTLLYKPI
inactive: [1] 0.204 | [2] 0.248 | [3] -0.077 | [4] 0.162 | [5] 0.186 | [6] 0.099 | [7] -0.1 | [8] 0.031 | [9] 0.121 | [10] -0.47 | [11] -0.12

PRKCD (UniProt Q05655)
inactive: [1] -0.086 | [2] -0.05 | [3] -0.081 | [4] -0.031 | [5] 0.024 | [6] 0.031 | [7] 0.006 | [8] 0.045 | [9] -0.06 | [10] -0.083 | [11] 0.018

PARP1 (UniProt P09874)
Sequence of UniProt P09874 (P09874 whole entry, looked up): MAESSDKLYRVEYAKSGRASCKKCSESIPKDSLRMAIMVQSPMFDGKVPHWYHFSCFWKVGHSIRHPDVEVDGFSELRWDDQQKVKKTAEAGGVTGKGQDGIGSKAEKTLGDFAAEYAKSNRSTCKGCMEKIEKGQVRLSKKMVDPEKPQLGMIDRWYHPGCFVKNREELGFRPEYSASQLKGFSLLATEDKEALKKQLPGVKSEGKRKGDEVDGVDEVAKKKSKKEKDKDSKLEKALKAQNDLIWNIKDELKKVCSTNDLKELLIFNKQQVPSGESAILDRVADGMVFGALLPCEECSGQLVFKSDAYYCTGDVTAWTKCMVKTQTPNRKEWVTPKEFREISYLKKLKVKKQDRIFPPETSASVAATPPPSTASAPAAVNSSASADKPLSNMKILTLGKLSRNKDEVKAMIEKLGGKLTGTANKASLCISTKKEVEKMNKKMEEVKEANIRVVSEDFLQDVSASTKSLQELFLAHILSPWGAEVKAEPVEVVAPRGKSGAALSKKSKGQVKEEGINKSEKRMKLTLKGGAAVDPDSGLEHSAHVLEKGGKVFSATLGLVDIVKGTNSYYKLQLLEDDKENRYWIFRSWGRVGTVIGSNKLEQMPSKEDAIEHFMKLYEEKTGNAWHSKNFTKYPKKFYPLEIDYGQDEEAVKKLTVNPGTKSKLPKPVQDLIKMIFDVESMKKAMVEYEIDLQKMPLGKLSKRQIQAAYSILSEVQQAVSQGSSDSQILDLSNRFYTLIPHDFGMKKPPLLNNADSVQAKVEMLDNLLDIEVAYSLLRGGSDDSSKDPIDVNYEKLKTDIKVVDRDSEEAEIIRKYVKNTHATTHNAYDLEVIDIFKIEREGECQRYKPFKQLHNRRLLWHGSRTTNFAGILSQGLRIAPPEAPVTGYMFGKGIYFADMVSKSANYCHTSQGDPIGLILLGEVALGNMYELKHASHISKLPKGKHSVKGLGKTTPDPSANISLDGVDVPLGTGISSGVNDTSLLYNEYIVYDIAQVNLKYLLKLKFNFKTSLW
inactive: [1] -0.128 | [2] -0.064 | [3] -0.102 | [4] -0.09 | [5] 0.142 | [6] 0.042 | [7] 0.091 | [8] 0.039 | [9] -0.173 | [10] 0 | [11] -0.092

POLR2D (UniProt O15514)
inactive: [1] 0.04 | [2] 0.145 | [3] -0.016 | [4] 0.022 | [5] -0.026 | [6] -0.133 | [7] -0.078 | [8] 0.049 | [9] -0.015 | [10] -0.06 | [11] 0.162

PURA (UniProt Q00577)
inactive: [1] 0.015 | [2] 0.105 | [3] 0.377 | [4] 0.036 | [5] -0.085 | [6] -0.079 | [7] -0.141 | [8] 0.248 | [9] 0.185 | [10] -0.114 | [11] 0.176
